# Measured values reported in PubChem BioAssay (NCATS).
# Where “and” joins values, the source holds several entries; their conditions need not be identical. Equal values may be shown once. Records with an inconclusive call do not appear. A call without a number means that no potency is given here. Values without a mark were called inactive. Calls of active or inactive are those of the source. Unless noted, calls follow the shape of the dose curve; as a rule, active = well fitted curve in the direction sought with a large enough effect; inconclusive = small, poorly fitted or top-dose-only effect, or another doubt; inactive = no such curve, though single readings can be large; an effect the other way counts as inactive or inconclusive.
# Assays:
# [1] = biological target: Cellular tumor antigen p53 (Homo sapiens) (UniProt P04637); test: Primary qHTS for small molecule compounds that upregulate eGFP-tagged delta133p53alpha (in N-terminal) cells. (AID 2060322); conditions: NCI-H358 eGFP-delta133p53alpha fluorescence, 24 h; activation: hits give high values; also: nearly all actives have a fitted effect of over 75% in size
# Sequence of Cellular tumor antigen p53 (Homo sapiens) (P04637 whole entry, looked up): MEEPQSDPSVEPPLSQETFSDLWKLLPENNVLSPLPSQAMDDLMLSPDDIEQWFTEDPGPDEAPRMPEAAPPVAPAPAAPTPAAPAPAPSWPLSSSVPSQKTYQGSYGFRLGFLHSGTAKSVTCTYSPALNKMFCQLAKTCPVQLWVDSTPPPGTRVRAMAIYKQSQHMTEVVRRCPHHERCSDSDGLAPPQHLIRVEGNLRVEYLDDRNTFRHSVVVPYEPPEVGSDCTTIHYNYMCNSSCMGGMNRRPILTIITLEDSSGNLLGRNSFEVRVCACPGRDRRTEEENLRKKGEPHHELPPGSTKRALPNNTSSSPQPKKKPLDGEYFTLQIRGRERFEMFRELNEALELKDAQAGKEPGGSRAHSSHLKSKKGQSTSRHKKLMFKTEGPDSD
# Procedure, shortened: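 NCI-H358 cells pre-induced 24 h with 10 ng/ml doxycycline to express N-terminal eGFP-delta133p53alpha, then dosed 24 h at 37C without doxycycline; fixed, Hoechst-stained, GFP intensity by laser scanning cytometry, normalized to DMSO (0%) and 57.5 uM 5-azacytidine (100%).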
# [2] = biological target: Cellular tumor antigen p53 (Homo sapiens) (UniProt P04637); test: Primary qHTS for small molecule compounds that upregulate eGFP-tagged delta133p53alpha (in C-terminal) cells. (AID 2060324); conditions: NCI-H358 delta133p53alpha-eGFP (C-terminal tag), GFP fluorescence imaging, 24 h; series mostly up to 57.5 µM
# Procedure, shortened: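 NCI-H358 cells pre-induced 24 h with 100 ng/ml doxycycline to express delta133p53alpha-eGFP, then dosed in doxycycline-free medium for 24 h at 37C. Fixed, Hoechst-stained; GFP intensity by laser scanning cytometry, normalized to DMSO wells.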
# [3] = biological target: Aldehyde dehydrogenase, mitochondrial (Homo sapiens) (UniProt P05091); test: qHTS for Inhibitors of the Aldehyde Dehydrogenase Family (ALDH2) Validation screens (AID 2061302; active = well fitted inhibition curve with a large enough effect; title and protocol of this record describe different tests); conditions: ALDH inhibition qHTS; series mostly up to 42.6 µM
# [4] = biological target: Retinaldehyde dehydrogenase 3 (Homo sapiens) (UniProt P47895); test: qHTS for Inhibitors of the Aldehyde Dehydrogenase Family (ALDH1A3) Validation screen (AID 2061312); conditions: ALDH1A3 enzyme inhibition qHTS validation, fluorescence; series mostly up to 84.7 µM; also: nearly all actives have a fitted effect of over 45% in size
# [5] = BET inhibitor-based combinations targeting novel dependencies in MECOM-rearranged (r) AML: SET-2 cell line (AID 2202231); conditions: SET-2 AML cells viability, CellTiter-Glo luminescence, 48 h; viability: hits give low values, concentration not given here; also: nearly all actives have a fitted effect of over 35% in size; also: potency is read from the fitted curve at half-maximal effect
# Procedure, shortened: (§1)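 Here, 11-point titrations of each agent were applied to 500 seeded cells and incubated 48 hr; CellTiter-Glo signal, scaled against DMSO and empty wells, was integrated as AUC, then Z-scored within the individual line.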
# [6] = BET inhibitor-based combinations targeting novel dependencies in MECOM-rearranged (r) AML: OCI-AML3 cell line (AID 2202232); conditions: CellTiter-Glo luminescence, 48 h; Potency: OCI-AML3 viability; series mostly up to 46 µM; also: nearly all actives have a fitted effect of over 35% in size; also: potency is read from the fitted curve at half-maximal effect
# Procedure, shortened: as §1
# [7] = BET inhibitor-based combinations targeting novel dependencies in MECOM-rearranged (r) AML: MV-4-11 cell line (AID 2202233); conditions: MV-4-11 AML viability, CellTiter-Glo luminescence, 48 h; series mostly up to 46 µM; also: nearly all actives have a fitted effect of over 45% in size; also: potency is read from the fitted curve at half-maximal effect
# Procedure, shortened: (§2)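 Normalized to DMSO and empty-well controls, the luminescence data from CellTiter-Glo after 48 hr drug exposure were fitted across 11 concentrations. Reported metrics are area under the dose-response curve and its Z-transformed form.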
# [8] = BET inhibitor-based combinations targeting novel dependencies in MECOM-rearranged (r) AML: HNT-34 cell line (AID 2202234); conditions: HNT-34 AML viability, CellTiter-Glo luminescence, 48 h; series mostly up to 46 µM; also: nearly all actives have a fitted effect of over 35% in size; also: potency is read from the fitted curve at half-maximal effect
# Procedure, shortened: as §2
# [9] = BET inhibitor-based combinations targeting novel dependencies in MECOM-rearranged (r) AML: UCSD-AML1 cell line (AID 2202235); conditions: UCSD-AML1 AML cells viability, CellTiter-Glo, 48 h; series mostly up to 46 µM; also: nearly all actives have a fitted effect of over 40% in size; also: potency is read from the fitted curve at half-maximal effect
# Procedure, shortened: as §2
# [10] = BET inhibitor-based combinations targeting novel dependencies in MECOM-rearranged (r) AML: AML-191 cell line (AID 2202236; also: nearly all actives have a fitted effect of over 35% in size; also: potency is read from the fitted curve at half-maximal effect); conditions: AML-191 viability, CellTiter-Glo luminescence, 48 h; series mostly up to 46 µM
# Procedure, shortened: as §1
# [11] = BET inhibitor-based combinations targeting novel dependencies in MECOM-rearranged (r) AML: AML-194 cell line (AID 2202237; also: nearly all actives have a fitted effect of over 40% in size; also: potency is read from the fitted curve at half-maximal effect); conditions: AML-194 (MECOM-r AML) viability, CellTiter-Glo, 48 h; series mostly up to 46 µM
# Procedure, shortened: as §1
Structure (SMILES),activation [1],Potency [2],Potency [3],Potency [4],Potency [5],Potency [6],Potency [7],Potency [8],Potency [9],Potency [10],Potency [11],viability [5] [%]
Cc1cc(Cl)ccc1OCCCC(=O)NO,35.3% and -37.1% and -6.7%,inactive,inactive,inactive,1.32 µM (active),20900 nM (active),18.6 µM (active),1.48 µM (active),3.72 µM (active),3.72 µM (active),4.17 µM (active),
NC(N)=NCc1cccc(I)c1,-18.3%,inactive,inactive,inactive,,,,,,,,
Brc1cc2c(cc1[C@H]1Nc3ccccc3[C@H]3C=CC[C@H]31)OCO2,-5.37%,inactive,inactive,inactive,,,,,,,,
NCCCCCC(=O)O,2.82% and -3.41%,inactive,inactive,inactive,,3.7 nM (active),inactive,inactive,inactive,inactive,inactive,112
Cc1ccc(C(=O)Nc2ccc(S(=O)(=O)O)c3cc(S(=O)(=O)O)cc(S(=O)(=O)O)c23)cc1NC(=O)c1cccc(NC(=O)Nc2cccc(C(=O)Nc3cc(C(=O)Nc4ccc(S(=O)(=O)O)c5cc(S(=O)(=O)O)cc(S(=O)(=O)O)c45)ccc3C)c2)c1,-19.3% and -10.7% and -18.3%,inactive,inactive,inactive,,inactive,inactive,inactive,inactive,inactive,inactive,108
CC(C)(NS(=O)(=O)c1ccc(Oc2ccc(F)cc2)cc1)C(=O)NO,-8.16%,inactive,inactive,inactive,,,,,,,,
CCC(C)N(C)C(=O)c1cc2ccccc2c(-c2ccccc2Cl)n1 (stereo unspecified),12.4% and -31.8%,inactive,inactive,inactive,,inactive,inactive,inactive,inactive,inactive,inactive,102
COC(=O)Nc1nc2ccc(C(=O)c3cccs3)cc2[nH]1,-4.18%,inactive,inactive,inactive,0.209 µM (active),93.4 nM (active),0.118 µM (active),0.0833 µM (active),0.0833 µM (active),,0.332 µM (active),
